The panel holds about 79,000 compounds, 15% with a hit somewhere; the sample as a whole holds those more often. A number with no mark means an inactive call. Active and inactive are the calls of the source. Cut-off read from the data, not from the text of the source: active = growth inhibition above about 70%; inactive = the rest.

The text below walks through data of PubChem BioAssay (NCI).

A short description of test [1]: NCI Yeast Anticancer Drug Screen. Data for the rad50 strain (AID 155).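 Note: 0% = growth of vehicle-only cultures of the same strain.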 As to conditions: S. cerevisiae rad50 strain growth inhibition, stronger effect = higher value. In outline:
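Compounds were tested on a yeast strain with an engineered DNA damage repair alteration; the reported value is growth inhibition normalised to vehicle treatment.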

Test [2] can be described thus: NCI Yeast Anticancer Drug Screen. Data for the mec2-1 strain (AID 157). Conditions: S. cerevisiae mec2-1 strain, stronger effect = higher value. In outline:
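Using mec2-1 yeast: add compound, measure growth, express inhibition versus vehicle-treated cultures.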

Test [3] is described as follows: NCI Yeast Anticancer Drug Screen. Data for the sgs1 mgt1 strain (AID 161).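 Note: 0% = growth of cultures given vehicle only.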 As to conditions: S. cerevisiae sgs1 mgt1 strain, stronger effect = higher value. In outline:
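Compounds are added to genetically altered yeast, and growth is compared with cultures given vehicle alone to give percent inhibition.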

The nature of test [4]: NCI Yeast Anticancer Drug Screen. Data for the cln2 rad14 strain (AID 165).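 Note: 0% = growth equal to vehicle treated cultures.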 As to conditions: S. cerevisiae cln2 rad14 strain, stronger effect = higher value. In outline: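 Yeast strain cln2 rad14, bearing defects in cell cycle control and DNA repair, serves as the test system; values reflect growth inhibition compared with vehicle.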
The nature of test [5]: NCI Yeast Anticancer Drug Screen. Data for the bub3 strain (AID 167). Conditions: S. cerevisiae bub3 mutant strain, stronger effect = higher value. In outline:
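Growth of a checkpoint-deficient yeast mutant is measured after compound exposure. Values represent inhibition relative to vehicle.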

A short description of test [6]: NCI Yeast Anticancer Drug Screen. Data for the mlh1 rad18 strain (AID 175). As to conditions: S. cerevisiae mlh1 rad18 strain growth inhibition, stronger effect = higher value. In outline:
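Steps: expose repair-defective yeast to compound; measure growth; express inhibition against vehicle-treated controls.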

Where [7] appears, read: at 5.0 µM (retest, dose inferred, filed as 0.5).
Where [8] appears, read: at 50.0 µM (retest, dose inferred, filed as 5.0).

Turning to `c1ccc2c(c1)Cc1c-2nc2ccccc2c1N1CCOCC1`, the growth inhibition in test [1] (setting [7]) was 87% (active); in test [1] (setting [8]), 98% (active); in test [1] (at 50.0 µM), 97% (active); in test [2] (setting [7]), 17%; in test [2] (setting [8]), 99% (active); in test [2] (at 50.0 µM) it was 91% (active). Further, the growth inhibition in test [3] (setting [7]) is 6%; in test [3] (setting [8]), 98% (active); in test [3] (at 50.0 µM), 82.3% (active); in test [4] (setting [7]), 18%; in test [4] (setting [8]), 98% (active); in test [4] (at 50.0 µM), 34.9%. The growth inhibition in test [5] (setting [7]) was 54%; in test [5] (setting [8]), 98% (active); in test [5] (at 50.0 µM) it was 67.5%; in test [6] (setting [7]), 25%; in test [6] (setting [8]), 98% (active); in test [6] (at 50.0 µM), 89.7% (active).

For `O=[N+]([O-])c1ccc(N=C(Cl)C(Cl)(c2ccccc2)c2ccccc2)cc1`, the growth inhibition in test [1] (setting [7]) is 14%; in test [1] (setting [8]), 97% (active); in test [1] (at 50.0 µM), 96.2% (active); in test [2] (setting [7]), 11%; in test [2] (setting [8]), 97% (active); in test [2] (at 50.0 µM), 96.7% (active). Also, the growth inhibition was -20% in test [3] (setting [7]); 98% (active) in test [3] (setting [8]); 97% (active) in test [3] (at 50.0 µM); 9% in test [4] (setting [7]); 97% (active) in test [4] (setting [8]); 94.2% (active) in test [4] (at 50.0 µM). Moreover, the growth inhibition in test [5] (setting [7]) was 8%; in test [5] (setting [8]), 96% (active); in test [5] (at 50.0 µM) it was 95.2% (active); in test [6] (setting [7]), 7%; in test [6] (setting [8]) it was 97% (active); in test [6] (at 50.0 µM), 95.5% (active).

As to `Clc1ccc(COC(CN2CCOCC2)c2ccccc2)c(Cl)c1` (configuration not stated), the growth inhibition was 2% in test [1] (setting [7]); 89% (active) in test [1] (setting [8]); 94.8% (active) in test [1] (at 50.0 µM); 8% in test [2] (setting [7]); 92% (active) in test [2] (setting [8]); 96.2% (active) in test [2] (at 50.0 µM). Besides, the growth inhibition is 19% in test [3] (setting [7]); 98% (active) in test [3] (setting [8]); 96% (active) in test [3] (at 50.0 µM); 11% in test [4] (setting [7]); 83% (active) in test [4] (setting [8]); 98.2% (active) in test [4] (at 50.0 µM). Besides, the growth inhibition in test [5] (setting [7]) was 23%; in test [5] (setting [8]), 95% (active); in test [5] (at 50.0 µM) it was 94.9% (active); in test [6] (setting [7]), 11%; in test [6] (setting [8]), 87% (active); in test [6] (at 50.0 µM) it was 97.6% (active).

Consider `CC1(C)CCN(CCOC(=O)C(c2ccccc2)C2C=CCCC2)C1` (configuration not stated), for which the growth inhibition was -3% in test [1] (setting [7]); 46% in test [1] (setting [8]); 64.2% in test [1] (at 50.0 µM); 25% in test [2] (setting [7]); 50% in test [2] (setting [8]); 56.6% in test [2] (at 50.0 µM). The growth inhibition in test [3] (setting [7]) is 29%; in test [3] (setting [8]) it was 69%; in test [3] (at 50.0 µM) it was 77% (active); in test [4] (setting [7]), 3%; in test [4] (setting [8]), 32%; in test [4] (at 50.0 µM) it was 73.7% (active). For the same compound, the growth inhibition in test [5] (setting [7]) was 4%; in test [5] (setting [8]), 26%; in test [5] (at 50.0 µM), 69.8%; in test [6] (setting [7]) it was 38%; in test [6] (setting [8]), 65%; in test [6] (at 50.0 µM), 70%.

Consider `COc1ccc(-c2c(C#N)cc(OC)c(OC)c2OC)c(C=O)c1`, for which the growth inhibition was 2% in test [1] (setting [7]); 24% in test [1] (setting [8]); 43.4% in test [1] (at 50.0 µM); -5% in test [2] (setting [7]); 29% in test [2] (setting [8]); 31.8% in test [2] (at 50.0 µM). In addition, the growth inhibition is -19% in test [3] (setting [7]); 62% in test [3] (setting [8]); 40.9% in test [3] (at 50.0 µM); 0% in test [4] (setting [7]); 11% in test [4] (setting [8]); 80.2% (active) in test [4] (at 50.0 µM). For the same compound, the growth inhibition is -3% in test [5] (setting [7]); 26% in test [5] (setting [8]); 75% (active) in test [5] (at 50.0 µM); 11% in test [6] (setting [7]); 57% in test [6] (setting [8]); 76.3% (active) in test [6] (at 50.0 µM).

For `Nc1ccc(Oc2ccccc2)cc1`, the growth inhibition in test [1] (setting [7]) was 2%; in test [1] (setting [8]), 38%; in test [1] (at 50.0 µM), 67.5%; in test [2] (setting [7]), -3%; in test [2] (setting [8]), 7%; in test [2] (at 50.0 µM), 33.9%. Moreover, the growth inhibition in test [3] (setting [7]) was -9%; in test [3] (setting [8]), 37%; in test [3] (at 50.0 µM), 75.6% (active); in test [4] (setting [7]), -1%; in test [4] (setting [8]), 1%; in test [4] (at 50.0 µM), 1.2%. Also, the growth inhibition in test [5] (setting [7]) was 0%; in test [5] (setting [8]) it was -18%; in test [5] (at 50.0 µM) it was 25.4%; in test [6] (setting [7]), -3%; in test [6] (setting [8]), 28%; in test [6] (at 50.0 µM), 54.8%.

In the case of `Cc1cccc(-c2csc(N)n2)c1`, the growth inhibition in test [1] (setting [7]) is 0%; in test [1] (setting [8]), 77% (active); in test [1] (at 50.0 µM), 61.1%; in test [2] (setting [7]), 3%; in test [2] (setting [8]), 35%; in test [2] (at 50.0 µM), 41%. Further, the growth inhibition in test [3] (setting [7]) is 2%; in test [3] (setting [8]) it was 37%; in test [3] (at 50.0 µM), 78% (active); in test [4] (setting [7]), -1%; in test [4] (setting [8]), 31%; in test [4] (at 50.0 µM), 39.6%. Moreover, the growth inhibition in test [5] (setting [7]) is -1%; in test [5] (setting [8]) it was 44%; in test [5] (at 50.0 µM), 31.1%; in test [6] (setting [7]), 1%; in test [6] (setting [8]), 63%; in test [6] (at 50.0 µM) it was 65.2%.

On to `Clc1nc2ccccc2nc1N1CCCCCC1`, for which the growth inhibition in test [1] (setting [7]) is 0%; in test [1] (setting [8]) it was 90% (active); in test [1] (at 50.0 µM) it was -17.5%; in test [2] (setting [7]) it was 2%; in test [2] (setting [8]), 96% (active); in test [2] (at 50.0 µM), -7.05%. Moreover, the growth inhibition is 1% in test [3] (setting [7]); 72% (active) in test [3] (setting [8]); 25.6% in test [3] (at 50.0 µM); -5% in test [4] (setting [7]); 74% (active) in test [4] (setting [8]); -21.4% in test [4] (at 50.0 µM). In addition, the growth inhibition is 9% in test [5] (setting [7]); 93% (active) in test [5] (setting [8]); 76% (active) in test [5] (at 50.0 µM); 2% in test [6] (setting [7]); 85% (active) in test [6] (setting [8]); 5.2% in test [6] (at 50.0 µM).

Take `O=[N+]([O-])c1ccc(O)c(C=Nc2ccccc2)c1`: the growth inhibition is -114% in test [1] (setting [7]); 31% in test [1] (setting [8]); 74.3% (active) in test [1] (at 50.0 µM); -50% in test [2] (setting [7]); -21% in test [2] (setting [8]); 69.5% in test [2] (at 50.0 µM). Moreover, the growth inhibition in test [3] (setting [7]) was -51%; in test [3] (setting [8]), 0%; in test [3] (at 50.0 µM), 64%; in test [4] (setting [7]), -57%; in test [4] (setting [8]) it was -6%; in test [4] (at 50.0 µM), 79.5% (active). Also, the growth inhibition was -71% in test [5] (setting [7]); -41% in test [5] (setting [8]); 54.6% in test [5] (at 50.0 µM); -96% in test [6] (setting [7]); -16% in test [6] (setting [8]); 82.8% (active) in test [6] (at 50.0 µM).
